Each structure is given as a SMILES string. A structure can be active in one record and inactive in another. Active and inactive are the calls of the source. How the source made its calls: active means hit-call score of the fitted dose curve at least 0.9, where 1 is the maximum; inactive means score below 0.9.

A short description of this assay: ATG_AP_2_CIS: Attagene CIS-FACTORIAL HepG2 Assay for human Activator Protein 2 (AP-2) (AID 2282932). The settings on record: HepG2 AP-2 cis-reporter, Attagene transcription factor profiling; actives raise or lower the signal. The method, then: ATG_CIS is a cell-based, multiplexed-readout assay that uses HepG2, a human liver cell line, with measurements taken at 24 hours after chemical dosing in a 24-well plate.ATG_AP_2_CIS is one of 52 assay component(s) measured or calculated from the ATG_CIS assay. It is designed to make measurements of mRNA induction, a form of inducible reporter, as detected with fluorescence intensity signals by Reverse transcription polymerase chain reaction (RT-PCR) and Capillary electrophoresis technology.Data from the assay component ATG_AP_2_CIS was analyzed into 1 assay endpoint. This assay endpoint, ATG_AP_2_CIS, was analyzed with bidirectional fitting relative to DMSO as the negative control and baseline of activity. Using a type of inducible reporter, measures of mRNA for gain or loss-of-signal activity can be used to understand the reporter gene at the transcription factor-level as they relate to the gene TFAP2A and TFAP2B and TFAP2D. Furthermore, this assay endpoint can be referred to as a primary readout, because this assay has produced multiple assay endpoints where this one serves a reporter gene function. To generalize the intended target to other relatable targets, this assay endpoint is annotated to the dna binding intended target family, where the subfamily is basic helix-turn-helix leucine zipper.
Human liver HepG2 cells are transiently transfected with multiple reporter transcription units (MRTUs) in 6-well plates using FuGene 6 reagent (Roche; 3 ml FuGene/1 mg DNA). The MRTU constructs are regulated by a cis-regulating element (promoter). […] A major difference between the CIS and TRANS system is that in CIS activities of endogenous TFs are measured, whereas the TRANS assay evaluates changes in activities of exogenous, chimeric NR-Gal4 proteins. […] At the end of 24 hour incubation, total RNA was isolated using TriZol reagent (Invitrogen). The isolated RNA is then reverse-transcribed using oligo(dT) primer and Mo-MLV reverse transcriptase (Invitrogen) with DNAse I (Ambion) treatment for 30 min. The one-tenth of the produced cDNA was amplified by PCR using Taq DNA polymerase (Invitrogen) and two reporter sequence-specific primers. The PCR products were fluorescently labeled by primer extension with 6-arboxyfluorescein (6-FAM) 5'-labeled reporter sequence-specific primer (2 min at 95 C, 20 s at 68 C and 10 min at 72 C) and these products were digested with 5U of HpaI (New England Biolabs) for 2h at 37 C. The fragments were purified using Qiaquick PCR columns (Qiagen), analyzed on an ABI 3130xL genetic analyzer (Applied Biosystems) with peak positions identified by using a set of X-rhodamine (ROX)-labeled MapMarker1000 molecular weight standards (BioVentures). The raw capillary electrophoresis data was processed using Attagraph software (Attagene).
Take `COCC(C)OCC(C)O` (stereo not given): the molecule was classed as inactive.
The AC50 is the concentration at which the activity in the assay is half-maximal. In the case of `O=C(O)Cc1cc(I)c(Oc2cc(I)c(O)c(I)c2)c(I)c1`, the concentration at half-maximal activity (AC50) is 121 µM (active) and the molecule was called inactive.
As for `C#C[C@]1(O)CC[C@H]2[C@@H]3CCC4=CC(=O)CC[C@@H]4[C@H]3CC[C@@]21C`, the molecule was classed as inactive.
The same measure, in the same setting: next, `CN1CCC[C@H]1c1cccnc1`: “inactive”; `CCCCCCCCCCCCc1ccccc1S(=O)(=O)O`: “inactive”.
Take `OC1CCC(C2CCCCC2)CC1` (stereo not given): the concentration at half-maximal activity (AC50) was 56.9 µM (active) and the molecule was called inactive.
`NCC(F)(F)C(F)(F)C(F)(F)C(F)(F)C(F)(F)C(F)(F)C(F)(F)F`: the outcome was inactive.
Regarding `CC#C[C@]1(O)CC[C@H]2[C@@H]3CCC4=CC(=O)CCC4=C3[C@@H](c3ccc(N(C)C)cc3)C[C@@]21C`, the half-maximal activity concentration (AC50) is 25.7 µM (active) and the outcome was inactive.
For the molecule `CCCCCCC(=O)O`, the outcome was inactive.
Turning to `CCCOC(=O)c1ccc(O)cc1`, the molecule was called inactive.
On the same count and under the same terms, next, `Oc1cccc(O)c1`: “inactive”; `O=C(OCCOCCOC(=O)c1ccccc1)c1ccccc1`: “inactive”.
Consider `CCCCC[C@H](O)CC(=O)CCc1ccc(O)c(OC)c1`, for which the half-maximal activity concentration (AC50) is 79.2 µM (active).
As to `CC(C)(C)CC(C)(C)c1ccc(O)c(-n2nc3ccccc3n2)c1`, the outcome was inactive.
Still for that read-out and setting: for `CCOC(=O)CC(O)(CC(=O)OCC)C(=O)OCC` the value was “inactive”; for `CC(C)CCCCCCOC(=O)CCCCC(=O)OCCCCCCC(C)C`, “inactive”.
Same read-out and setting: next, `Oc1cc2ccccc2c2ccccc12`: “inactive”; `Cc1cc(CCN2CCN(c3nsc4ccccc34)CC2)cc2c1NC(=O)CC2(C)C`: “inactive”.
Regarding `Cc1oc(-c2ccccc2)nc1CCOc1ccc(C[C@H](Nc2ccccc2C(=O)c2ccccc2)C(=O)O)cc1`, the outcome was inactive.
On the same count and under the same terms, for `CCC(C)(C)C1CCC(O)CC1` (stereo not given) the value was “inactive”.
Still for that read-out and setting: for `OCCC(F)(F)C(F)(F)C(F)(F)C(F)(F)C(F)(F)C(F)(F)C(F)(F)C(F)(F)F` the value was “inactive”; for `CCCCCCCCOC(=O)CCCCCCCCC(=O)OCCCCCCCC`, “inactive”; for `O=[N+]([O-])c1ccc(O)cc1`, “inactive”.
Same read-out and setting: for `CN(C)C=O` the value was “inactive”.
On to `CCCCCCCC(=O)O`, for which the result was inactive.
Turning to `O=C(/C=C/c1ccc(O)cc1)CC(=O)/C=C/c1ccc(O)cc1`, the concentration at half-maximal activity (AC50) is 100 µM (active).
Regarding `ClC1=C(Cl)C(Cl)(Cl)C(Cl)=C1Cl`, the result was inactive.
With `CCN(CC)CCNc1ccc(CNC=O)c2sc3ccc(OC)cc3c(=O)c12`, the AC50 was 0.496 µM (active).
For the molecule `NC(=O)N(O)[C@@H]1C=C[C@H](Oc2cccc(Oc3ccc(F)cc3)c2)C1`, the molecule was called inactive.
Still for that read-out and setting: next, `CC[C@H](c1ccc(O)cc1)[C@@H](CC)c1ccc(O)cc1`: “inactive”; `CC(C)(C)c1cc(C(C)(C)C)c(O)c(C(C)(C)C)c1`: “inactive”.
`CC(O)C(=O)O` (stereo not given): the molecule was classed as inactive.
Still for that read-out and setting: next, `OCCC(F)(F)C(F)(F)C(F)(F)C(F)(F)C(F)(F)C(F)(F)F`: “inactive”; `CC[C@H](C)[C@@H](C(=O)O)n1sc2ccccc2c1=O`: “inactive”; `CCCCCCCCCCCCCC[N+](C)(C)C`: “inactive”.
Take `CCc1ccc(CCOc2ccc(CC3SC(=O)NC3=O)cc2)nc1` (stereo not given): the outcome was inactive.
Consider `CN1CCN(c2ccccc2/C=C2\SCCN(c3ccc(Cl)c(Cl)c3)C2=O)CC1`, for which the molecule was classed as inactive.

Values taken from PubChem BioAssay (EPA / NIEHS).
